This is a sample that favours compounds with a hit; in the whole collection about 2.4% have one here.
eIF4E 4G PPI: eIF4E–eIF4G protein interaction inhibitors, primary screen, biochemical, uHTS, TR-FRET, eIF4GI fragment | TR-FRET eIF4E-eIF4GI(517-606) binding, 2 h | inhibition, % at 21.7 µM | AID 782, 2007 | Eukaryotic translation initiation factor 4E (Mus musculus) + Eukaryotic translation … | actives 0.37% (n = 220,000);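 active = inhibition above about 30%, limit read from the data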
PABP1 MLLE inh: inhibitors of PABP1 MLLE–PAM2 peptide binding, primary screen, biochemical, fluorescence polarization, FITC-PAM2, GST-MLLE; Polyadenylate-binding protein 1 (Homo sapiens), P11940; inhibition, % at 20 µM; actives 0.36% (n = 360,000); in the data active = inhibition above about 35%, passing the limit was not always enough
PfM18AAP inh: PfM18AAP inhibitors, malaria aminopeptidase, primary screen, biochemical, QFRET, recombinant enzyme; actives 1.2% (n = 290,000); inhibition, % at 7.35 µM; H-Glu-NHMec fluorogenic cleavage; AID 1822, 2009;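 active = inhibition above the campaign mean inhibition over all tested compounds plus 3 SD, cut at about 28% in these data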
eIF4H FP inh: human eIF4H binding inhibitors, primary screen, translation initiation inhibitor project, biochemical, uHTS, fluorescence polarization; inhibition, % at 35 µM; Eukaryotic translation initiation factor 4H (Homo sapiens), Q15056; eIF4H fluorescence polarization binding assay; AID 2012, 2009; actives 0.94% (n = 290,000);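 note: calls also rest on retests at 20 µM and on dose response follow-up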
PERK inh: block of dimerizer-induced PERK translation repression, primary screen, PERK inhibitor project, CHO PERK-DD cells, SEAP luminescence, HTS; actives 0.17% (n = 220,000); inhibition, % at 5.6 µM; CHO PERK-DD fusion, SEAP luminescence translation reporter;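 active = inhibition above the mean inhibition of all tested compounds plus 3 SD, set separately per screening campaign, cut at about 2.9% in these data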;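 note: PERK kinase domain activated by AP20187 dimerizer at 100 nM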
Target sequence (Q9NZJ5 whole entry, looked up, the tested form may be a part): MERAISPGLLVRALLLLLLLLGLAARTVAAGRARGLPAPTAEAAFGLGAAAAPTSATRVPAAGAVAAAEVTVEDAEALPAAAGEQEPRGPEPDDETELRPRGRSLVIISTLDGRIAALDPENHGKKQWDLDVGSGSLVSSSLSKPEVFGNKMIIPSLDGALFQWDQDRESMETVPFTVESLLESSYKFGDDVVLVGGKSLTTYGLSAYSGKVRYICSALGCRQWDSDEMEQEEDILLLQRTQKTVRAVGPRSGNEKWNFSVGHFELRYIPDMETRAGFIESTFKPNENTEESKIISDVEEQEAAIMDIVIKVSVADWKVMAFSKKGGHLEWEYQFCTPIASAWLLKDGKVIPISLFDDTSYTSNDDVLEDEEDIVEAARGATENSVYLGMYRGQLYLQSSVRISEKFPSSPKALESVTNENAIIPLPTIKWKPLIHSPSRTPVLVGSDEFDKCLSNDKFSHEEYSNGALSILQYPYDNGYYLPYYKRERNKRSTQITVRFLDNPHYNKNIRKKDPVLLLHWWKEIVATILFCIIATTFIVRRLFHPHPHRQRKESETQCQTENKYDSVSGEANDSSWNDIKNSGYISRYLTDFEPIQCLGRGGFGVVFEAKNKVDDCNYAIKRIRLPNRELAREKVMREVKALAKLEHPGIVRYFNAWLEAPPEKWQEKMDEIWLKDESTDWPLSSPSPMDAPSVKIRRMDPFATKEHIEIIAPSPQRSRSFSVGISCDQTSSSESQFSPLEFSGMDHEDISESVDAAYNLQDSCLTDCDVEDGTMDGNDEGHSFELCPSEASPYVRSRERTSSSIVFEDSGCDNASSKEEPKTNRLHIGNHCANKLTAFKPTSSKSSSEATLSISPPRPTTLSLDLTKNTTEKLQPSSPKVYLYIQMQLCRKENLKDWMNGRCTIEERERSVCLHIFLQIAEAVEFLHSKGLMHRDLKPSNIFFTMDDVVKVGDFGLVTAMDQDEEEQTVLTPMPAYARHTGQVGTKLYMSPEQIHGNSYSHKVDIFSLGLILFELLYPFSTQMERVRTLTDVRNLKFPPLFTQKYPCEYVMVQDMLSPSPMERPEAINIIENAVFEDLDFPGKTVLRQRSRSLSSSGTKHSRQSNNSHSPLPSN
PABP FP inh: PABP poly(A) RNA binding inhibitors, primary screen, biochemical, fluorescence polarization, uHTS. Polyadenylate-binding protein 1 (Homo sapiens), P11940. inhibition, % at 35 µM. actives 1% (n = 290,000). AID 2014, 2009;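 note: calls also rest on retests at 20 µM and on dose response follow-up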
Each line names hits and unclear results; the compound was inactive in the other large screens; ! = repeats disagree; [ ] = remark or other dose. Unless noted, the rule behind the calls is not given here.

Cc1ccnc(N2CCN(C(=O)CSc3nc4ccccc4nc3N3CCC(C)CC3)CC2)c1	none
Cc1ccc(C)n1-c1nccc(-c2cccs2)n1	eIF4H FP inh 91, PABP FP inh 32
COc1ccc(NC(=O)/C(C#N)=C/C=C/c2ccco2)cc1	PABP FP inh active
O=C(Cn1c2[n+](c3ccc(C(F)(F)F)cc31)CCCCC2)Nc1ccccc1	eIF4E 4G PPI 34.0[fluorescence artefact?]
CCCn1c(SCC(=O)NC(=O)NC(C)(C)C)n[nH]c1=O	none
O=C(CSc1nnnn1-c1ccccc1)c1cc2ccccc2oc1=O	none
O=C(COC(=O)c1n[nH]c(=O)c2ccccc12)Nc1cccc(S(=O)(=O)N2CCOCC2)c1	none (no result: eIF4E 4G PPI, PfM18AAP inh, eIF4H FP inh, PERK inh, PABP FP inh)
Cc1c(C(=O)OC2CCC(C)CC2)[nH]c2c1C(=O)CCC2 (centres undefined)	eIF4H FP inh 75.0
CC(=O)[C@@H]1[C@@H]2C(=O)N(Cc3ccccc3)C(=O)[C@@H]2C2c3ccccc3C=CN21 (some centres undefined)	eIF4H FP inh 95.9, PABP FP inh 112.4
CCc1nnc(NC(=O)Cc2ccc(OCc3c(C)noc3C)cc2)s1	eIF4E 4G PPI 65
c1cc(CNc2ccc3c(c2)OCO3)ccn1	PABP1 MLLE inh 80
COC(=O)c1ccc2c(=O)n(CCO)c(=S)[nH]c2c1	none
CC(NC(=O)C1CC2CCCC(C1)C2=O)c1ccccc1 (centres undefined)	none
Cc1cc(C)nc(Sc2ncnc(N)c2[N+](=O)[O-])n1	PfM18AAP inh 50.1
Nc1nc(COc2ccccc2C=O)nc(Nc2ccccc2)n1	eIF4E 4G PPI 96.7
Cc1ccc(OCC(=O)N(Cc2cccs2)C2CCS(=O)(=O)C2)cc1 (centres undefined)	none
CCOc1cc(NC(=O)c2ccccc2C)c(OCC)cc1NC(=O)C1=Cc2ccccc2OC1	none
Cc1cccc2sc(NC(=O)C3CCCO3)nc12 (centres undefined)	none
CNc1oc(-c2ccc(C)cc2)nc1P(=O)(c1ccccc1)c1ccccc1	none
CNc1ccc(Br)cc(C(=O)/C=C/c2cccc(OC)c2)c1=O	eIF4H FP inh 80.5, PABP FP inh active
CC(C)(C)CN1CCNC(=O)C1CC(=O)NCCN1CCCc2ccccc21 (centres undefined)	eIF4H FP inh 58
CCOc1cc(C2Nc3cccc4cccc(c34)N2)ccc1O	none
Cc1ccc(-n2nnnc2-c2ccccc2)cc1	none
O=C(O)CCN1C(=O)c2ccc(NC(=O)C(c3ccccc3)c3ccccc3)cc2C1=O	eIF4E 4G PPI 71
CCC(OCC(O)CN1CCCCC1)c1ccccc1 (centres undefined)	none (no result: eIF4E 4G PPI, PERK inh)
CCCn1c(SCC(=O)N(CC)CC)nnc1-c1ccncc1	none
CCOc1ccc(S(=O)(=O)N2CCN(C(=O)c3cc4ccccc4o3)CC2)cc1	none (no result: eIF4E 4G PPI, PfM18AAP inh, eIF4H FP inh, PERK inh, PABP FP inh)
CCc1ccc(C(=O)NNC(=O)OC)cc1	eIF4E 4G PPI 71.9
COC(=O)CSc1nc(C)cc(C(F)(F)F)c1C#N	none
Cc1nc(S/C(=C/c2ccc(-c3cc(Cl)ccc3C)o2)C(=O)O)n[nH]1	PABP FP inh 11
S=C(NCc1ccccn1)Nc1cccc(Cl)c1	PfM18AAP inh 30
COc1ccc(N2Cc3cccc(C(=O)O)c3C2=O)cc1	eIF4H FP inh 93, PABP FP inh 68
c1ccc(CSc2nccc(-c3ccco3)n2)cc1	none (no result: eIF4E 4G PPI, PfM18AAP inh, eIF4H FP inh, PERK inh, PABP FP inh)
COc1ccc(NC(=O)c2sc3nc(N4CCOCC4)c4c(c3c2N)CC(C)(C)OC4)c(OC)c1	PfM18AAP inh 31 (no result: eIF4E 4G PPI, PERK inh)
O=[N+]([O-])c1ccccc1SN(Cc1ccccc1)c1ccccn1	eIF4H FP inh 58, PABP FP inh 5.0
c1ccc(-n2nnc3cnccc32)cc1	eIF4E 4G PPI 30.6
O=C(CSc1ncn[nH]1)NCc1ccc(Cl)cc1	none (no result: eIF4E 4G PPI, PERK inh)
O=C(COc1ccccc1)Nc1cccc(-c2ccc(N3CCOCC3)nn2)c1	none (no result: eIF4E 4G PPI, PfM18AAP inh, eIF4H FP inh, PERK inh, PABP FP inh)
O=Cc1ccc(-c2cc(Cl)ccc2Cl)[nH]1	PERK inh 3.3
CCn1c(-c2ccccc2O)n[nH]c1=S	none
O=C(COc1ccc(Br)cc1)Nc1ccccc1C(=O)N1CCOCC1	none (no result: eIF4E 4G PPI, PERK inh)
CC(C)(C)Cc1nnc(NC(=O)c2ccc3c(c2)OCO3)s1	PfM18AAP inh 30.0 (no result: eIF4E 4G PPI, PERK inh)
COc1ccc2[nH]c(=O)c(CN(Cc3cccs3)C(=S)NCC3CCCO3)cc2c1 (centres undefined)	eIF4E 4G PPI 71
COc1cc(C=Nc2ccccc2C(=O)Nc2ccccc2)cc(OC)c1OC	eIF4H FP inh 3.3, PABP FP inh 110
CCOc1ccc(N2CC(C(=O)Nc3cccc(S(=O)(=O)NC4=NCCC4)c3)CC2=O)cc1 (centres undefined)	eIF4E 4G PPI 97
CCCc1cnc(Nc2nc(C(N)Cc3ccc(C(F)(F)F)cc3)cs2)nc1 (centres undefined)	none (no result: eIF4E 4G PPI, PfM18AAP inh, eIF4H FP inh, PERK inh, PABP FP inh)
COCCC(=O)NNS(=O)(=O)c1ccc(Cl)cc1	none
CC(=O)C1C(=O)c2c(cccc2[N+](=O)[O-])C1=Nc1ccc(S(N)(=O)=O)cc1 (centres undefined)	PfM18AAP inh 31
Nc1cc(C(=O)O)ccc1Nc1ccc(F)c(F)c1	eIF4H FP inh 64.6, PABP FP inh 34.6
O=C(c1ccccc1C(=O)N1CCN(c2ccccc2)CC1)N1CCN(c2ccccc2)CC1	eIF4H FP inh 126.6, PABP FP inh 118.4
Cc1ccccc1C(=O)N=c1c(C#N)cc2c(=O)n3cccc(C)c3nc2n1Cc1ccco1	none (no result: PABP1 MLLE inh)
CCNc1nc(=S)nc(NC(C)C)[nH]1	PfM18AAP inh 30

Screens (PubChem BioAssay)
